# From PubChem BioAssay
# This excerpt belongs to a sample that is enriched for hits.
# Shiga toxin inh – blocks Shiga toxin action in Vero cells. Vero cells, Shiga toxin protein synthesis inhibition reporter. inhibition, % at 38.7 µM. 9.2% of 290,000 active. AID 2315; in the data active = inhibition mostly above about 28%, no sharp cut-off; inactive = mostly below about 43%; note: 0% is about no effect
# CHX counter – counter-screen hit for Shiga toxin inhibitors, cycloheximide | max response, % | cell reporter, cycloheximide protein synthesis inhibition counterscreen | 12% of 300,000 active; in the data active = max response mostly above about 13%, no sharp cut-off; inactive = mostly below about 14%; note: read at 38.3 µM for the half of the compounds with a filed dose; 0% is about no effect
# Sm TGR inh – blocks Schistosoma mansoni thioredoxin glutathione reductase | purified TGR, DTNB reduction, TNB absorbance 405 nm | Q962Y6 | Potency, µM (top dose mostly 114 µM), without a hit: top-dose activity change, negative = inhibition, actives largely listed as inhibitors | AID 485364 | 3% of 360,000 active; note: potency is the fitted concentration of half-maximal effect; % is set by controls: 0 for no effect and ±100 for the full control effect; nearly all actives have a fitted effect of over 60% in size
#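 Kinetic colorimetric format: TGR-catalysed, NADPH-driven DTNB reduction monitored via TNB absorbance. Enzyme dispensed at 20 nM; compound exposure 15 min at room temperature before reaction start.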
# Tb PYK inh – inhibitors of Trypanosoma brucei pyruvate kinase; Q57TT1; TbPYK enzyme, Kinase-Glo Plus ATP luminescence, 45 min; Potency, µM (series often up to 76.8 µM), for the others: at the highest dose activity, negative = inhibition, most hits filed as inhibitors; 0.12% of 410,000 active; note: potency is the fitted concentration of half-maximal effect; % is set by controls: 0 for no effect and ±100 for the full control effect; nearly all actives have a fitted effect of over 50% in size
#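 Activity of T. brucei pyruvate kinase was followed by Kinase-Glo Plus luminescence after the enzyme reacted 45 min at room temperature with 130 uM ADP (final) and substrate. Test compounds were added before ADP at multiple concentrations.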
# LmPK inhibitor – blocks Leishmania mexicana pyruvate kinase activity; Q27686; purified LmPK, Kinase-Glo ATP luminescence, 1 h; Potency, µM (top dose mostly 57.5 µM), without a hit: at the highest dose activity change, negative = inhibition, most hits filed as inhibitors; 0.37% of 290,000 active; note: potency is the fitted concentration of half-maximal effect; % is set by controls: 0 for no effect and ±100 for the full control effect
#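 In 50 mM imidazole pH 7.2 with 7 mM MgCl2, LmPK (0.1 nM) turned over PEP (0.5 mM) and ADP (0.1 mM) for 1 h at room temperature. Luciferase read-out of ATP.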
# Giardia FBPA inh – Giardia lamblia aldolase inhibition; 0.71% of 290,000 active; Potency, µM (doses to about 59.6 µM), inactives show top-dose activity, negative = inhibition, actives largely listed as inhibitors; purified Giardia FBPA; AID 2451; A8B2U2; note: potency is the fitted concentration of half-maximal effect; % is set by controls: 0 for no effect and ±100 for the full control effect; nearly all actives have a fitted effect of over 55% in size
# Target sequence (A8B2U2 whole entry, looked up): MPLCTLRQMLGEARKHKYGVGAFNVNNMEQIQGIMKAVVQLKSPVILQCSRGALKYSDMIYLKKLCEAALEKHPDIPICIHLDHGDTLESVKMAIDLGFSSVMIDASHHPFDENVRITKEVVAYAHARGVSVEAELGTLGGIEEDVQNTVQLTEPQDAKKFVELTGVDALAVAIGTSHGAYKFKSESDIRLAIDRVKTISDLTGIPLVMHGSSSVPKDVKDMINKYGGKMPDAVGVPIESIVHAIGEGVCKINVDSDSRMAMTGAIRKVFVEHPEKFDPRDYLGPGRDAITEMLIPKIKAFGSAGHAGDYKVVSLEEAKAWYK
#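 Giardia FBPA (40 nM reagent) was preincubated 10 min at RT with compound (up to 57.5 uM final), then substrate plus GAPDH/TPI/NAD/arsenate coupling system with diaphorase/resazurin was added; resorufin fluorescence (525/598 nm) was read after 20 min.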
# Starred values were filed as active, the others as inactive; u = inconclusive; x = not tested or not shown; [ ] = dose if it differs, or a comment. Unless noted, calls come from the whole dose curve; as a rule, active = well fitted curve in the direction sought with a large enough effect; inconclusive = small, poorly fitted or top-dose-only effect, or another doubt; inactive = no such curve, though single readings can be large; an effect the other way counts as inactive or inconclusive.
SMILES,Shiga toxin inh,CHX counter,Sm TGR inh,Tb PYK inh,LmPK inhibitor,Giardia FBPA inh
Oc1ccc(Nc2nc(-c3ccc4ccccc4c3)cs2)cc1,121*,49*,-9%,x,5%,-25%
CC(C)[C@@H]1Cc2[nH][nH]c(=O)c2[C@H](C(C)C)O1,x,x,x,5%,x,x
Cc1ccc(N/C=C/c2onc(C)c2[N+](=O)[O-])cc1,117*,74*,4%,0%,-14%,1%
O=c1[nH]c2ccccc2cc1-c1noc(-c2cccnc2)n1,38,2,2%,5%,0%,3%
CCOC(=O)Cc1csc(NC(=O)c2ccc(OC)c(OC)c2)n1,-15,2,0%,0%,-1%,1%
COC(CNC(=O)c1ccc2c(c1)ncn2-c1ccc(F)c(F)c1)OC,29,13,-4%,2%,-1%,4%
CCc1ccc2oc(-c3cc(N)ccc3Cl)nc2c1,21,15*,3%,-3%,-28%,-9%
CCn1cc2nc(SCc3cccc(C(F)(F)F)c3)n(Cc3ccc(OC)cc3)c(=O)c2n1,x,x,1%,-3%,x,x
S=C(Nc1ccccc1)N1CCCCCCC1,-10,-2,-6%,-1%,4%,-7%
CCOc1ccccc1CNS(=O)(=O)c1ccc2[nH]c(=O)ccc2c1,x,x,-2%,-4%,x,x
COc1ccc(-c2nc3c(s2)CN(S(C)(=O)=O)CC3)cc1OC,31,13,9%,-4%,1%,5%
O=C(c1cc(-c2ccccc2O)on1)N1CCCCCC1,104*,34*,-5%,0%,-2%,0%
Cc1nc(N2CCCCC2)sc1C(=O)c1cccc([N+](=O)[O-])c1,84*,37*,1%,2%,1%,-8%
Cc1ncc(CO)c(CO)c1O,x,x,15%,1%,x,-8%[21.7 µM]
O=C(NCCc1ccccc1)c1cnc2sccn2c1=O,93*,43*,2%,-2%,4%,-2%
COC(=O)/C=C/c1ccc2c(c1)OCO2,83*,22*,-1%,-3%,-1%,0%
O=C(NC1C2CC3CC(C2)CC1C3)c1ccc2c(c1)OCO2 (configuration not stated),36*,28*,6%,-3%,-4%,10%
Cc1ccc(-c2nnc3ccccc3c2C(=O)Nc2ccc(C)c(F)c2)cc1,x,x,-4%,1%[15.4 µM],x,x
CC(C)C(=O)N1CCN(c2ccc(NC(=O)c3cccs3)cc2)CC1,-5,-3,-12%,-3%,5%,-1%
COc1ccc(/C=N/Nc2cc(C)nc(N3CCOCC3)n2)cc1,5,2,2%,3%,-2%,8%
COc1ccc2oc(=O)c(C(=O)NC3CCCCCC3)cc2c1,x,23*,-24%,11%,4%,-1%
COC(=O)C(CCSC)NC(=O)c1cc2c(n(-c3ccc(C)cc3)c1=O)CCCC2=O (configuration not stated),25,19*,u,-2%,27%,-9%
CCN1CCOC(=O)C1CC(=O)Nc1cc(C)cc(C)c1 (configuration not stated),x,x,18µM*,-5%,x,x
CCN1CCN(Cc2ccc(NC(=O)Nc3ccc(OC)cc3)cc2)CC1,42*,21*,-4%,-8%,-8%,5%
CCC1CN(C(=O)C2CCN(S(=O)(=O)c3c(C)noc3/C=C/c3ccccc3F)CC2)c2cc(Cl)ccc2O1 (configuration not stated),x,x,1%,3%,x,x
SMILES,Shiga toxin inh,CHX counter,Sm TGR inh,Tb PYK inh,LmPK inhibitor,Giardia FBPA inh
Cc1cccc2c1ncc1c(=O)n(-c3ccccc3)[nH]c12,90*,30*,-31%,-5%,4%,2%
Cc1ccc2c(c1)=C/C(=C\c1c(O)[nH]c(=S)[nH]c1=O)C(=O)N=2,-11,-7,13µM*,x,9%,u
Oc1ccccc1C=NCCN=Cc1ccccc1O,28,1,0%,7%,-24%,-25%
O=C(CCn1cccc1)N1CCc2ccccc21,17,53*,25µM*,0%,-3%,-1%
N#Cc1ccc(/C=N/NC(=O)c2ccccc2F)cc1,13,12,1%,7%,-5%,0%
CCN(CC)CCNc1ncnc2c1[nH]c1ccc(OC)cc12,-8,-2,4%,x,2%,6%
O=C(Nc1ccccc1C(=O)N1CCN(Cc2ccccc2)CC1)c1ccccc1,-5,-3,-7%,-5%,-2%,x
CCOc1ccc(N2C(=O)CC(N(C)Cc3ccccc3)C2=O)cc1 (configuration not stated),1,9,32µM*,-6%,-6%,3%
Cc1ccc2oc(C(=O)N3CCN(c4cccc(C)n4)CC3)c(C)c2c1,x,27*,-8%,0%,7%,0%
Cc1cccc(CSc2nnc(-c3ccccn3)n2N)c1,36,18*,0%,-2%,4%,17%
O=C(NCCc1ccc(F)cc1)c1ccncc1,87*,16*,-21%,-6%,-1%,x
O=C(CSc1ccccc1)NCc1ccccc1,x,18*,6%,-3%,-1%,11%
COc1ccc(NC(=O)N(CCC(C)C)C(C)c2cccs2)c(OC)c1 (configuration not stated),x,x,11%,-8%,x,x
O=C(CSc1ncccc1-c1nc2ccccc2[nH]1)NCc1ccco1,56*,40*,13µM*,-25%,5%,-26%
O=C(CSc1cn(CCNC(=O)c2ccccc2F)c2ccccc12)Nc1ccc2c(c1)OCCO2,x,x,5%,2%,x,x
O=C(CCC(=O)c1cccs1)NNC(=O)c1ccc(Cl)cc1,x,x,-34%,1%,x,x
Nc1ccccc1Nc1cc(-c2ccccc2)[nH]n1,55*,29*,4%,-23%,-8%,-7%
Cc1ccc2c(c1)COc1c3ccc(C(=O)N[C@@H](CO)C(C)C)cc3nn1-2,74*,55*,1%,-7%,3%,16%
COCCn1c(C)cc(C2=NNC(=Nc3ccc(OC)cc3)SC2)c1C,20,10,5%,u,-2%,-24%
Nc1ncn([C@H]2O[C@@H](CO)[C@@H](O)[C@@H]2O)c(=O)n1,x,x,x,x,x,1%[21.7 µM]
COc1ccc2nc(NC(=O)CSc3nnnn3C)sc2c1,46*,28*,10%,-11%,0%,0%
O=C(NCc1cccnc1)C12CC3CC(CC(Cl)(C3)C1)C2,16*,17,-16%,9%,-6%,x
Fc1cccc(-c2ncc(-c3ccccc3)o2)c1,x,x,x,-11%,x,x
